Data as given in PubChem BioAssay (Tox21).
Records with an inconclusive call do not appear. The source made the active and inactive calls. Unless noted, calls follow the shape of the dose curve; as a rule, active = well fitted curve in the direction sought with a large enough effect in the repeat runs; inconclusive = weak or mixed curves; inactive = no such curve, though single readings can be large; an effect the other way counts as inactive or inconclusive.

How the values were obtained:
[1] = qHTS assay for small molecule agonists of the p53 signaling pathway (AID 651631; calls by dose curve; also: nearly all actives have a fitted effect of over 15% in size)
Outline: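 p53RE-bla HCT-116 cells; compounds 16 h, 37 °C; LiveBLAzer B/G FRET substrate 2 h RT; fluorescence intensity read-out, qHTS format.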

[2] = qHTS assay for small molecules that induce genotoxicity in human embryonic kidney cells expressing luciferase-tagged ATAD5 (AID 651632); also: nearly all actives have a fitted effect of over 15% in size
Outline: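 A rise in luciferase signal from ATAD5-tagged HEK293T cells marks genetic stress. Cells were exposed to compounds for 16 hr at 37C, 5% CO2, then luciferase was quantified after a 30 min room-temperature incubation with Amplite.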

[3] = qHTS assay for small molecule agonists of the p53 signaling pathway - cell viability (AID 651633; calls by dose curve;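 also: p53RE-bla HCT reporter cells with a stable beta-lactamase p53 reporter; series mostly up to about 83 µM; nearly all actives have a fitted effect of over 30% in size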)
Outline: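 p53RE-bla cells, seeded at 4,000 per well and rested 5 h at 37 C/5% CO2, received compounds in DMSO for 16 h at 37 C. CellTiter-Glo was then added, and luminescence was read after 30 min at room temperature to gauge cytotoxicity.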

[4] = qHTS assay for small molecule disruptors of the mitochondrial membrane potential - cell viability (AID 720634; calls by dose curve;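 also: human HepG2 liver cancer cells; series mostly up to about 83 µM; nearly all actives have a fitted effect of over 20% in size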)
Outline: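 Cytotoxicity was quantified from ATP content by CellTiter-Glo luminescence in the same wells as the MMP dye read-out. HepG2 (2,000 cells/well) were plated overnight and exposed to compounds for 1 hr at 37 C.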

[5] = qHTS assay for small molecule disruptors of the mitochondrial membrane potential (AID 720635)
Outline: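 HepG2 cells (2,000/well) attached overnight at 37C, then took compound for 1 hr at 37C, 5% CO2. Mito-MPS dye was added for 30 min; fluorescence was read at 490/535 nm (monomers) and 540/590 nm (aggregates).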

[6] = qHTS assay to test for compound auto fluorescence at 590 nm (red) in HepG2 cells (AID 720674)
Outline: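 Compound auto-fluorescence is scored relative to Rose Bengal sodium, measured at 540/590 nm in live HepG2 cultures after 1 hr compound contact (37 C, 5% CO2).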

[7] = qHTS assay to test for compound auto fluorescence at 535 nm (green) in HepG2 cells (AID 720675)
[8] = qHTS assay to test for compound auto fluorescence at 460 nm (blue) in HEK293 cells (AID 720678)
Outline: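 Blue read-out at excitation 405 nm and emission 460 nm follows overnight compound exposure of HEK293 cells at 37C in 5% CO2. Activity is given as auto fluorescence equivalency to triamterene.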

[9] = qHTS assay to test for compound auto fluorescence at 590 nm (red) in HEK293 cells (AID 720679)
Outline: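 Red channel, Ex/Em 540/590nm; signal expressed as equivalency to Rose Bengal sodium. HEK293, 2,000 cells/well, 10% dialyzed FBS; 23 nL compound pinned after 4-5 hr attachment; overnight 37C/5% CO2 before reading.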

[10] = qHTS assay for small molecules that induce genotoxicity in human embryonic kidney cells expressing luciferase-tagged ATAD5 - cell viability (AID 651634; calls by dose curve; also: nearly all actives have a fitted effect of over 25% in size)
Outline: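 Cytotoxicity counter-readout: after 15.5 hr compound treatment at 37C, live-cell protease activity in ATAD5-luciferase HEK293T cells measured by CellTiter-Fluor fluorescence, 30 min development at 37C.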
% is scaled to controls: 0 for no effect and ±100 for the full control effect.

C=COCCOCCOC=C
inactive: outcome [1] | outcome [2] | outcome [3] | outcome [4] | Potency [5] | outcome [6] | outcome [7] | outcome [8] | outcome [9]

CCCCCC1CCCC(=O)O1 (configuration not stated)
inactive: outcome [1] | outcome [2] | Potency [10] | outcome [4] | Potency [5] | outcome [6] | outcome [7] | outcome [8] | outcome [9]

C/C=C(\C)C(=O)OCC/C=C\CC
inactive: outcome [1] | outcome [2] | Potency [10] | outcome [4] | Potency [5] | outcome [6] | outcome [7] | outcome [8] | outcome [9]

CCC(=O)OCCC(C)CCC=C(C)C (configuration not stated)
inactive: outcome [1] | outcome [2] | outcome [3] | outcome [4] | outcome [6] | outcome [7] | outcome [8] | outcome [9]

BrC/C=C/CBr
inactive: outcome [1] | outcome [2] | Potency [10] | outcome [4] | fluorescence, relative to Rose Bengal [6] -0.458% [at 18.6 µM] | fluorescence, % of fluorescein control [7] -0.0535% [at 18.6 µM] | fluorescence, % of triamterene [8] 0.0974% [at 18.6 µM] | fluorescence, % of fluorescent control [9] 0.0091% [at 18.6 µM]

C1=CCC(c2ccccc2)CC1 (configuration not stated)
inactive: outcome [1] | outcome [2] | outcome [3] | outcome [4] | Potency [5] | outcome [6] | outcome [7] | outcome [8] | outcome [9]

OCCCCCCCl
inactive: outcome [1] | outcome [2] | Potency [10] | outcome [4] | Potency [5] | outcome [6] | outcome [7] | outcome [8] | outcome [9]

C=CCCCCCCCCCCC
inactive: activation [1] -4.17% [at 8.3 µM] | activation [2] 1.83% [at 8.08 µM] | activity, negative = cytotoxicity [10] -5.67% [at 8.08 µM] | activity change, negative = cytotoxicity [4] 9.56% [at 8.08 µM] | ratio activity, negative = MMP loss [5] -12.5% [at 8.08 µM] | fluorescence, relative to Rose Bengal [6] 0.0415% [at 3.72 µM] | fluorescence, % of fluorescein control [7] 0.103% [at 3.72 µM] | fluorescence, % of triamterene [8] -0.171% [at 3.72 µM] | fluorescence, % of fluorescent control [9] -0.0532% [at 3.72 µM]

CCCO
inactive: outcome [1] | outcome [2] | outcome [4] | Potency [5] | outcome [6] | outcome [7] | outcome [8] | outcome [9]

CCN1CN(CC)CN(CC)C1
inactive: outcome [1] | outcome [2] | Potency [10] | outcome [4] | Potency [5] | outcome [6] | outcome [7] | outcome [8] | outcome [9]

F[Si-2](F)(F)(F)(F)F
inactive: outcome [1] | outcome [2] | Potency [10] | outcome [4] | outcome [6] | outcome [7] | outcome [8] | outcome [9]

CCOC(=O)CC(CC(=O)OCC)(OC(C)=O)C(=O)OCC
inactive: outcome [1] | outcome [2] | outcome [3] | outcome [4] | outcome [6] | outcome [7] | outcome [8] | outcome [9]

COC(OC)C(C)c1ccccc1 (configuration not stated)
inactive: outcome [1] | outcome [2] | Potency [10] | outcome [4] | Potency [5] | outcome [6] | outcome [7] | outcome [8] | outcome [9]

O=C(Oc1ccccc1C(=O)O)c1ccccc1O
inactive: outcome [1] | outcome [2] | Potency [10] | outcome [4] | Potency [5] | outcome [6] | outcome [7] | outcome [8] | outcome [9]

CC(C)CCO
inactive: outcome [1] | outcome [2] | outcome [3] | outcome [4] | outcome [6] | outcome [7] | outcome [8] | outcome [9]

CC(C)(C)c1ccc(C=O)cc1
inactive: outcome [1] | outcome [2] | outcome [3] | outcome [4] | Potency [5] | outcome [6] | outcome [7] | outcome [8] | outcome [9]

Nc1ccnc(=O)[nH]1
inactive: outcome [1] | outcome [2] | outcome [3] | outcome [4] | Potency [5] | outcome [6] | outcome [7] | outcome [8] | outcome [9]

CC(C)(c1ccc(Oc2ccc3c(c2)C(=O)OC3=O)cc1)c1ccc(Oc2ccc3c(c2)C(=O)OC3=O)cc1
inactive: outcome [1] | outcome [2] | outcome [3] | outcome [4] | Potency [5] | outcome [6] | outcome [7] | outcome [8] | outcome [9]

Cc1ccc(S(=O)(=O)NC(=O)NC2CCCCCCC2)cc1
inactive: outcome [1] | outcome [2] | Potency [10] | outcome [4] | Potency [5] | outcome [6] | outcome [7] | outcome [8] | outcome [9]

NS(=O)(=O)c1cc2c(cc1Cl)NC(CC1CCCC1)NS2(=O)=O (configuration not stated)
inactive: outcome [1] | outcome [2] | Potency [10] | outcome [4] | Potency [5] | fluorescence, relative to Rose Bengal [6] -0.14% [at 18.6 µM] | fluorescence, % of fluorescein control [7] -0.0768% [at 18.6 µM] | fluorescence, % of triamterene [8] -0.024% [at 18.6 µM] | fluorescence, % of fluorescent control [9] -0.246% [at 18.6 µM]

CCCCC(=O)N(C)C
inactive: outcome [1] | outcome [2] | Potency [10] | Potency [5] | outcome [6] | outcome [7] | outcome [8] | outcome [9]

COc1cc2c3cc1Oc1cc(ccc1O)C[C@@H]1c4c(cc(OC)c(O)c4Oc4ccc(cc4)C[C@@H]3N(C)CC2)CC[N+]1(C)C
inactive: outcome [1] | outcome [2] | Potency [10] | outcome [4] | Potency [5] | outcome [6] | outcome [7] | outcome [8] | outcome [9]

Nc1cc(C(=O)O)ccc1Cl
inactive: outcome [1] | outcome [2] | outcome [4] | Potency [5] | outcome [6] | outcome [7] | outcome [8] | outcome [9]

NS(=O)(=O)c1ccc(Cl)c(S(N)(=O)=O)c1
inactive: outcome [1] | outcome [2] | outcome [3] | outcome [4] | outcome [6] | outcome [7] | outcome [8] | outcome [9]

Cc1ccccc1OCC1CO1 (configuration not stated)
inactive: outcome [1] | outcome [2] | Potency [10] | outcome [4] | outcome [6] | outcome [7] | outcome [8] | outcome [9]

O=C(O)c1ccccc1C(=O)Nc1ccc(S(=O)(=O)Nc2nccs2)cc1
inactive: outcome [1] | outcome [2] | Potency [10] | outcome [4] | Potency [5] | outcome [6] | outcome [7] | outcome [8] | outcome [9]

CC(=O)Nc1ccc(C)cc1
inactive: outcome [1] | outcome [2] | Potency [10] | outcome [4] | outcome [6] | outcome [7] | outcome [8] | outcome [9]
